High-throughput results from PubChem BioAssay.
LASV entry inh = blocks Lassa virus binding or cell entry; AID 720533; Potency, µM (series often up to 49.2 µM), for the others: at the top dose activity change, negative = inhibition, hits mostly inhibitors; Lassa virus pseudotyped entry inhibition, cell-based qHTS; 4.1% of 18,000 active
MARV entry inh = blocks Marburg virus binding or cell entry; Marburg virus pseudotype entry/binding inhibition, cell-based; Potency, µM (titrated, usually from 49.2 µM), without a hit: at the top dose activity change, negative = inhibition, hits mostly inhibitors; 6.5% of 18,000 active
Active calls of the source: *; u = inconclusive; x = no result given; ! = repeats disagree; [ ] = another dose, or the depositor's remark. Sampled rows, rich in hits. Any-hit rate of the full collection: about 7.1%. Calls come from the whole dose curve; tested in HEK293 cells. % is set by controls: 0 for no effect and ±100 for the full control effect; potency is the fitted concentration of half-maximal effect.

SMILES	LASV entry inh	MARV entry inh
C[C@H]1[C@H]2CC[C@H]3[C@@H]4CC=C5C[C@@H](N(C)C)CC[C@]5(C)[C@H]4CC[C@]23CN1C	-26%	3.2µM*
OCCN1CCN(CCCN2c3ccccc3C=Cc3ccccc32)CC1	25µM*!	11µM*
COC(=O)[C@@H]1CC23C(=NC(c4ccc([N+](=O)[O-])cc4)=C(C(F)(F)F)[C@@H]2N(C)c2ccccc23)N1C(C)=O (some centres undefined)	-22%[8.59 µM]	8%[8.59 µM]
O=C(NC1CCN(Cc2ccccc2)CC1)c1ccc(I)cc1	-4%	5%
CC[C@H]1OC(=O)C[C@@H](O)[C@H](C)[C@@H](O[C@@H]2O[C@H](C)[C@@H](O[C@H]3C[C@@](C)(O)[C@@H](O)[C@H](C)O3)[C@H](N(C)C)[C@H]2O)[C@@H](CC=O)C[C@@H](C)C(=O)/C=C/C(C)=C/[C@@H]1CO[C@@H]1O[C@H](C)[C@@H](O)[C@@H](OC)[C@H]1OC	1%	-20%
Nc1ccn([C@@H]2O[C@H](CO)[C@@H](OP(=O)(O)O)[C@H]2O)c(=O)n1	6%	3%
CCCCC(=O)O[C@H]1CC[C@H]2[C@@H]3CCc4cc(O)ccc4[C@H]3CC[C@]12C	u	-15%
COc1cc(CCN2C(=O)NC(c3ccccc3)C(C(C)=O)=C2C)cc(OC)c1OC (centres undefined)	9%[8.59 µM]	6%[8.59 µM]
C=CCN=C1N[C@H](c2ccc(Br)cc2)C(C(=O)OC)=C(C)N1Cc1ccccc1	-5%[8.59 µM]	1%[8.59 µM]
CN1CC[C@@H]2CN3CCc4cccc(c43)[C@H]2C1	-6%	u
COc1cc(CNc2nc(C)c(-c3ccn(C4Cc5ccccc5C4)n3)s2)cc2c1OCO2	-28%	0%
NS(=O)(=O)c1ccc(Nc2ncc(-c3ccccc3)o2)cc1	-19%	10%
CS(=O)(=O)CCNCc1nc(-c2ccc3ncnc(Nc4ccc(OCc5cccc(C(F)(F)F)c5)cc4)c3c2)cs1	-18%	-16%
Cc1nc2ccccn2c(=O)c1CCN1CCC(C(=O)c2ccc(F)cc2)CC1	6%	u
COc1ccc2c(c1)N(C[C@H](C)CN(C)C)c1ccccc1S2	-26%[17.8 µM]	u
CCN1CCC(C(=O)Nc2n[nH]c3nnc(-c4cccc(F)c4F)cc23)CC1	x	-42%
Oc1cc(O)cc(/C=C/c2ccc(O)c(O)c2)c1	22µM*	20µM*!
Cc1cc(=O)c2c(O)c3c(O)cc(=O)c4c3c3c(cc(O)c1c23)C(C)(C)C=4O	6.3µM*	6.3µM*
CC(C)C[C@H](NC(=O)[C@H](Cc1ccccc1)NC(=O)c1cnccn1)B(O)O	2.8µM*	3.5µM*
CC(NCCc1ccc(O)cc1)C(O)c1ccc(O)cc1 (centres undefined)	-23%	7%
CCCCC[C@H](O)CC(=O)CCc1ccc(O)c(OC)c1	-9%	1%
CC(CCN1CCCc2nc(C)c(C)cc21)=NO[C@H](C)c1cn([C@@H]2COC[C@@H]2O)nn1	x	7%[8.59 µM]
O=C(Nc1cccc(C(=O)Nc2ccc(S(=O)(=O)O)c3cc(S(=O)(=O)O)cc(S(=O)(=O)O)c23)c1)Nc1cccc(C(=O)Nc2ccc(S(=O)(=O)O)c3cc(S(=O)(=O)O)cc(S(=O)(=O)O)c23)c1	-28%	32µM*!
O=C(CCC1CCN(Cc2ccccc2)CC1)c1ccc2c(c1)NCCCC2	u	14µM*
F/C(COc1ccc2c(c1)[nH]c1ccccc12)=C1/CN2CCC1CC2	u	13µM*
SMILES	LASV entry inh	MARV entry inh
CC(C)N(CCC(=O)c1ccc2ccccc2c1)Cc1ccccc1	32µM*	u
CO[C@H]1C=CO[C@@]2(C)Oc3c(C)c(O)c4c(O)c(c(/C=N/N5CCN(C6CCCC6)CC5)c(O)c4c3C2=O)NC(=O)/C(C)=C\C=C[C@H](C)[C@H](O)[C@@H](C)[C@@H](O)[C@@H](C)[C@H](OC(C)=O)[C@@H]1C	u	-18%
COc1c2c(c(CC=C(C)C)c3oc(=O)c(-c4ccc(O)cc4)c(O)c13)OC(C)(C)C=C2	-5%	2%
Oc1ccc2c3c1O[C@H]1[C@@H](O)CC[C@]4(O)[C@H](C2)N(CC2CCC2)CC[C@@]314	-3%[17.8 µM]	-13%[17.8 µM]
Oc1cccc[c]1[Hg][Cl]	1µM*	u
CC12C=C(C=Cc3ccccc3)C(C)(C1)C(c1ccccc1)CC2=O (centres undefined)	-11%[8.59 µM]	-4%[8.59 µM]
COc1cc(=O)n2c(c1C(=O)N(C)Cc1nonc1C)CCN(Cc1c(F)cccc1F)CC2	11µM*	-14%
O=C(NCCCN1CCCCCC1)[C@@H](c1ccccc1)C1CCCCC1	u	13µM*
Cc1ncc2c(c1CNS(=O)(=O)c1cccs1)CCN(C(=O)/C=C/c1cc(F)cc(F)c1)C2	-23%	-18%
CC/C(=C(/CC)c1ccc(OP(=O)(O)O)cc1)c1ccc(OP(=O)(O)O)cc1	-14%	8%
COC(=O)C1=C(C)N(CC2CC2)C(=O)NC1c1ccccc1 (centres undefined)	1%[8.59 µM]	-5%[8.59 µM]
CCCCCCCC(=O)OCC(O)CO (centres undefined)	0%	13%
COc1ccc(F)c(CN2CCOc3ccc(CN4CCC(Oc5cccnc5)CC4)cc3C2)c1	6%	u
CCN(CC)CCO[C@H]1CC[C@@]2(C)C(=CC[C@@H]3[C@@H]2CC[C@]2(C)C(=O)CC[C@@H]32)C1	9%	-7%
O=C(NN=C1C[C@@H](O)[C@H](O)[C@H]2[C@@H]3C(=O)N(Cc4ccc5c(c4)OCO5)C(=O)[C@@H]3CC[C@H]12)OCc1ccccc1	x	-2%[8.59 µM]
COC(=O)C1=C(C(=O)OC)[C@@H]2N(C)c3ccccc3[C@@]23C[C@@H](CO)N(C(=O)NC2CCCC2)C3=N1	2%[8.59 µM]	u
CCC(=O)N[C@@H]1c2ccccc2C2(CCN(Cc3[nH]c4c(Cl)cccc4c3C)CC2)[C@H]1OC	25µM*	11µM*
O=C(Nc1cc(C(=O)Nc2ccc(S(=O)(=O)O)cc2S(=O)(=O)O)cc(C(=O)Nc2ccc(S(=O)(=O)O)cc2S(=O)(=O)O)c1)Nc1cc(C(=O)Nc2ccc(S(=O)(=O)O)cc2S(=O)(=O)O)cc(C(=O)Nc2ccc(S(=O)(=O)O)cc2S(=O)(=O)O)c1	-5%	-23%
COC(=O)[C@@H]1C[C@@]23C(=NN=C(SC)C2Nc2ccccc23)N1C(C)=O (some centres undefined)	-9%[8.59 µM]	-23%[8.59 µM]
CCOC(=O)[C@]12C[C@@H]3CCN(C(=O)N(C(C)=O)[C@@H]1c1ccccc1)[C@@H]32	-1%[8.59 µM]	-9%[8.59 µM]
CC1=C[C@@H](COCc2ccccc2)O[C@@]2(C1)C(=O)N(CC1CC1)c1ccccc12	-24%[8.59 µM]	1%[8.59 µM]
CC=COC(=O)N[C@@H](c1ccccc1)[C@]1(C(=O)OCC)CCCC1=O	9%[8.59 µM]	2%[8.59 µM]
CC(=O)OCOC(=O)CN(CC(=O)OCOC(C)=O)c1ccccc1OCCOc1ccccc1N(CC(=O)OCOC(C)=O)CC(=O)OCOC(C)=O	u	16µM*
CCCC=Cc1ccc(CN2C(C)C(=O)N(Cc3cn(Cc4ccco4)nn3)CCS2(=O)=O)cc1 (centres undefined)	-2%	u
